This is an account of results in PubChem BioAssay.

Assay [1] can be described thus: optical density shifts of acrAB sulA E. coli – strain DRC41, OD650, 48 h, E. coli filamentation inducer project, primary screen (AID 1152).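 Further: E. coli MC1000 strain DRC41 lacking acrAB efflux pump and sulA.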 The following applies: higher = more signal, called active from +8 up or from −8 down.
Assay [2] in a line: probe aLefty1 binding on compound microarray – biochemical, small-molecule microarray, 635/667 nm fluorescence, primary screen (AID 1153).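 Further: score merges spot fluorescence with signal-to-noise ratio from the scanned slide images.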 The following applies: higher = more signal.
The nature of assay [3]: plasmodial surface anion channel blockers, osmotic lysis – cell-based, P. falciparum Indochina, OD700, 1 h, primary screen (AID 1154). The following applies: P. falciparum Indochina infected RBC osmotic lysis, higher = more signal, called active from +8 up or from −8 down.
A short description of assay [4]: plasmodial surface anion channel blockers, osmotic lysis – cell-based, P. falciparum Indochina, OD700, 2 h, primary screen (AID 1155).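 Further: lysis reports solute entry through the parasite surface anion channel PSAC.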 Conditions: P. falciparum Indochina infected erythrocytes, higher = more signal, called active from +8 up or from −8 down.
Assay [5] can be described thus: changes in parasitized red cell lysis, either direction – P. falciparum Indochina, OD700, 3 h, PSAC antagonist project, primary screen (AID 1156). Conditions: P. falciparum-infected erythrocytes, osmotic lysis, higher = more signal, called active from +8 up or from −8 down.
Assay [6] can be described thus: plasmodial surface anion channel blockers, osmotic lysis – cell-based, P. falciparum Indochina, OD700, 18 h, primary screen (AID 1157). Conditions: P. falciparum Indochina infected erythrocytes, osmotic lysis OD700, 18 h; higher = more signal, called active from +8 up or from −8 down.
Assay [7] can be described thus: S6 kinase pathway phospho-S6 level changes – cell-based, A549, cytoblot, luminescence, serum-stimulated, primary screen (AID 1158).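 Further: serum-stimulated A549 lung adenocarcinoma cells; signal is phosphorylated S6 detected by cytoblot immunostaining with HRP secondary.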 The following applies: 5 h, higher = more signal.
In assay [8] the target is NADPH oxidase 2 (Homo sapiens) (UniProt P04839). Put plainly: compounds shifting NOX2 Amplex Red fluorescence – cell-based, HEK293-NOX2, PMA-stimulated, NOX inhibitor project, primary screen (AID 1159). Further: test concentration not given here. Conditions: 45 min, higher = more signal, called active from +8 up or from −8 down.
The target in assay [9] is NADPH oxidase 4 (Homo sapiens) (UniProt Q9NPH5). Put plainly: compounds shifting NOX4 Amplex Red fluorescence – cell-based, HEK293-NOX4, tetracycline-induced, NOX inhibitor project, primary screen (AID 1160). The following applies: HEK293-NOX4, Amplex Red H2O2 fluorescence, 45 min; higher = more signal, called active from +8 up or from −8 down.
Assay [10] addresses NADPH oxidase 5 (Homo sapiens) (UniProt Q96PH1). Put plainly: compounds shifting NOX5 Amplex Red fluorescence – cell-based, HEK293-NOX5, NOX inhibitor project, primary screen (AID 1161). Conditions: HEK293-NOX5, ionomycin, 45 min, higher = more signal.

The structures appear in SMILES notation. Active and inactive are the calls of the source.

Chain of NADPH oxidase 4 (Homo sapiens) (Q9NPH5 whole entry, looked up): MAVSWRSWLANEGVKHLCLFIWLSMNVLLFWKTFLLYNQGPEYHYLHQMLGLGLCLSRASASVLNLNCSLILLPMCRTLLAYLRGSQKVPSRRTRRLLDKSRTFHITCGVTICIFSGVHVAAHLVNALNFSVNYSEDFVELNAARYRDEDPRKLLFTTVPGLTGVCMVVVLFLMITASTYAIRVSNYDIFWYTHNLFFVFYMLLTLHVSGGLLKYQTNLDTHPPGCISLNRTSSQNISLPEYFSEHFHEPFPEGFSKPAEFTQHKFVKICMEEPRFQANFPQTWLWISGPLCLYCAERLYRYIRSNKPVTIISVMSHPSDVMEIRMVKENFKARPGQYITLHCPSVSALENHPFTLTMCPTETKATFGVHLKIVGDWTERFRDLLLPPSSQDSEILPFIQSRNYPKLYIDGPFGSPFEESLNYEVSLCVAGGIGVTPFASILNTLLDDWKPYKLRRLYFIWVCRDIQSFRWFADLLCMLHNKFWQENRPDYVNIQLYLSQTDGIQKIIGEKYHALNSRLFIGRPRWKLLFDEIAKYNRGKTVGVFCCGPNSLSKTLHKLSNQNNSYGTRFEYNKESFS
Chain of NADPH oxidase 2 (Homo sapiens) (P04839 whole entry, looked up): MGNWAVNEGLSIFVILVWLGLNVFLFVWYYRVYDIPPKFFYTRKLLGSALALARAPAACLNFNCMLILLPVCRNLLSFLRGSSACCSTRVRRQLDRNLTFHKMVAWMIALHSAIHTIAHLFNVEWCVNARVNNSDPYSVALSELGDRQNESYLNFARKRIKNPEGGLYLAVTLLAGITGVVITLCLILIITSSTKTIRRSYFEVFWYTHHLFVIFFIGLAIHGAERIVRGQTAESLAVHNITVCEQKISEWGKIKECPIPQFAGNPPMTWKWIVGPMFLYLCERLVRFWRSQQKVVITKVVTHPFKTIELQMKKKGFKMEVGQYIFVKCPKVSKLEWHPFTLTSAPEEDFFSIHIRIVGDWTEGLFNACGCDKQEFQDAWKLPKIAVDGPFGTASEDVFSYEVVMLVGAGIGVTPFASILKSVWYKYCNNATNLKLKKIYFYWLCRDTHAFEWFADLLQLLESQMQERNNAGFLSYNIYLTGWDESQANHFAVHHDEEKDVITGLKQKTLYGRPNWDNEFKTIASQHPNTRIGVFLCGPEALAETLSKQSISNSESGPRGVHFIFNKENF
Chain of NADPH oxidase 5 (Homo sapiens) (Q96PH1 whole entry, looked up): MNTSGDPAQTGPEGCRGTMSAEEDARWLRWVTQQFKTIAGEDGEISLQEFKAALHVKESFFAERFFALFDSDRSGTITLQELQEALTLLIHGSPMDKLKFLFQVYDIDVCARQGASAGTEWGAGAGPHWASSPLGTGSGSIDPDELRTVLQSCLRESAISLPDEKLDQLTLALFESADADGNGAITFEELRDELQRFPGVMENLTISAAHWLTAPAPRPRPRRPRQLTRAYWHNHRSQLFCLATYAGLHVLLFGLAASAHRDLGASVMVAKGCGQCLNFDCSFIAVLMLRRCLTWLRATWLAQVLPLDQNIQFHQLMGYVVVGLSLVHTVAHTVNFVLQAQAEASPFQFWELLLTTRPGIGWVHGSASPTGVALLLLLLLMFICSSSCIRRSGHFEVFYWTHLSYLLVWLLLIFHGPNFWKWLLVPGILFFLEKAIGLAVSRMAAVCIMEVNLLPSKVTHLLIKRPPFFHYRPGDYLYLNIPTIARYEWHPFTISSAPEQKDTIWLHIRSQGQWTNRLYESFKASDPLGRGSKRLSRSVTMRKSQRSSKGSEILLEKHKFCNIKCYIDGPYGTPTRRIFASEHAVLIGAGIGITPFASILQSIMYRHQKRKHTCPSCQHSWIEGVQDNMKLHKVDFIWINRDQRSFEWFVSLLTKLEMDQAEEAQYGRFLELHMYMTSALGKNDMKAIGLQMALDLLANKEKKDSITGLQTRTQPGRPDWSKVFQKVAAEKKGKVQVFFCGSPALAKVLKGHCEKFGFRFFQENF

Turning to `Cc1ccc(S[C@]2(C(=O)NCCN3CCOCC3)CC(=O)N(Cc3cc(C(F)(F)F)cc(C(F)(F)F)c3)[C@@H]2c2ccc(CO)cc2I)cc1`, the z-score in [1] is 0.288 (inactive); in [3], 2.66 (inactive); in assay [4], -0.599 (inactive); in assay [5], -1.61 (inactive); in assay [6], -1.68 (inactive); in assay [7], 0.704. Besides, the z-score in assay [8] is 2.05 (inactive); in assay [9], -0.995 (inactive); in assay [10], 3.01. Further, the composite z-score in assay [2] was 0.0742.
As to `COC(=O)[C@@]1(Cc2ccccc2)N=C(c2ccc(OCCCO)cc2)O[C@H]1c1ccccc1N=[N+]=[N-]`, the z-score in assay [1] is 0.388 (inactive); in assay [3], 29.2 (active); in [4], 24.1 (active); in [5], 1.79 (inactive); in [6] it was 5.76 (inactive); in assay [7] it was 0.661. The z-score in assay [8] was -2.01 (inactive); in [9] it was 0.373 (inactive); in assay [10], -1.06. Also, the composite z-score in assay [2] came to 0.129.
`C=CC(=C)C1=CCO[C@@H]1[C@H]1CCCN1S(=O)(=O)c1ccccc1[N+](=O)[O-]`: the z-score was 0.279 (inactive) in [1]; 2.97 (inactive) in assay [3]; 0.577 (inactive) in [4]; 0.544 (inactive) in assay [5]; 0.281 (inactive) in assay [6]; -0.031 in assay [7]. For the same molecule, the z-score in [8] was 0.516 (inactive); in assay [9], 1.06 (inactive); in assay [10], 0.77. In addition, the composite z-score in [2] is -0.148.
With `COc1ccc([Si](C)(C)[C@@H]2[C@@H](CC(=O)N3CCC[C@H]3CO)O[C@]3(C(=O)N(C)c4c(Br)cc(C)cc43)[C@H]2C)cc1`, the z-score was -0.674 (inactive) in assay [1]; 5.59 (inactive) in [3]; 0.576 (inactive) in assay [4]; 0.405 (inactive) in assay [5]; 0.768 (inactive) in assay [6]; -0.415 in assay [7]. Also, the values for the z-score in assay [8], in assay [9] and in assay [10] were 1.73 (inactive), 1.17 (inactive) and 3.69, respectively. Also, the composite z-score in assay [2] is -0.251.
Regarding `CCOC(=O)C[C@H]1[C@H](OC(=O)c2ccc(-c3ccccc3)cc2)[C@@H](NC(=O)Cc2ccc(OC)cc2)c2cc(OCCCO)ccc2N1C(=O)c1ccc2ccccc2n1`, the z-score in [1] is -0.667 (inactive); in assay [3], 2.63 (inactive); in assay [4] it was 0.393 (inactive); in assay [5], -0.619 (inactive); in [6], 0.653 (inactive); in assay [7] it was 1.3. The z-score in assay [8] is 0.377 (inactive); in assay [9], 1.29 (inactive); in assay [10], 1.73. For the same molecule, in [2], the composite z-score was -0.231.
Take `COc1ccc(C(O)C2C=CC3C(=O)NC(=O)C3N2Nc2ccccn2)cc1OCc1ccccc1` (stereo not given): the z-score in [1] was -0.325 (inactive); in assay [3], 1.68 (inactive); in assay [4] it was 0.396 (inactive); in assay [5], 0.479 (inactive); in assay [6], 1.04 (inactive); in assay [7] it was -0.432. Further, the z-score in [8] was -1.49 (inactive); in assay [9], -3.05 (inactive); in assay [10], -2.03. For the same molecule, the composite z-score in [2] was -0.106.
Regarding `Cc1ccccc1C(O)C1C=CC2C(=O)N(C)C(=O)C2N1Nc1ccccc1` (stereo not given), the z-score is -1.71 (inactive) in [1]; 1.15 (inactive) in assay [3]; 0.737 (inactive) in assay [4]; -0.0787 (inactive) in assay [5]; 1.1 (inactive) in assay [6]; -0.711 in assay [7]. Further, the z-score in assay [8] is -1.39 (inactive); in assay [9], -4.19 (inactive); in assay [10] it was -2.72. Also, the composite z-score in assay [2] worked out at 0.274.
In the case of `COC(=O)C[C@@H]1C[C@H](C)[C@]2(O1)C(=O)N(Cc1ccccc1)c1ccc(NC(C)=O)cc12`, the z-score in [1] was 0.442 (inactive); in [3], 1.66 (inactive); in [4], -0.0327 (inactive); in assay [5], 0.962 (inactive); in assay [6], 0.0822 (inactive); in assay [7], 0.525. Moreover, the z-score is 0.627 (inactive) in [8], -1.06 (inactive) in assay [9] and 2.27 in [10]. In addition, the composite z-score in assay [2] is -0.193.
For `COCCOC(=O)N1C(=O)[C@@]2(c3cc(C#CCC(C(=O)OC)C(=O)OC)ccc31)[C@H](c1ccccc1OCCO)N1[C@H](c3ccccc3)[C@H](c3ccccc3)OC(=O)[C@H]1[C@@H]2C(=O)N1CCc2cc(OC)c(OC)cc2C1`, the z-score in [1] was 2.09 (inactive); in assay [3], 1.87 (inactive); in [4], -0.226 (inactive); in assay [5], -0.23 (inactive); in assay [6], -0.466 (inactive); in [7] it was 0.61. Moreover, the z-score was 1.26 (inactive) in assay [8], 1.56 (inactive) in assay [9] and 0.631 in assay [10]. The composite z-score in assay [2] amounted to 0.438.
With `CC(C)(C)OC(=O)CC[C@@]1(C(=O)NCCN2CCOCC2)N=C(c2ccc(OCCCO)cc2)O[C@@H]1c1ccccc1`, the z-score in [1] was 1.18 (inactive); in [3], 14.8 (active); in assay [4] it was 1.8 (inactive); in [5] it was 0.267 (inactive); in [6] it was 0.813 (inactive); in assay [7], 0.413. Besides, the values for the z-score in assay [8], in assay [9] and in [10] were 0.63 (inactive), 1.03 (inactive) and 1.8, respectively. This molecule also showed a composite z-score in assay [2] of 0.296.
